The source of these data is PubChem BioAssay (NCI).

About 83,000 compounds went through this panel and 20% of them were active in at least one assay; those are over-represented in the sample as a whole.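 Single-concentration screen, 48 h exposure, 96-well plates. Endpoint: percent growth. Below 10 = active.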 Unmarked numbers belong to inactive results. Active and inactive are the calls of the source.

What all share (assay): NCI-60 one-dose screen, 48 h (100 = growth as untreated, 0 = no growth, -100 = all killed)
Conditions in all cases: 10 µM unless noted

Assay [1] relates to NCI-H23 lung.
The test system of assay [2] is NCI-H226 lung.
Assay [3] has as its system NCI-H322M lung.
Assay [4] concerns HOP-62 NSCLC.
Assay [5] has as its system NCI-H460 lung.
Assay [6] concerns HOP-92 NSCLC.
Assay [7] deals with NCI-H522 lung.
In assay [8] the test system is A549/ATCC NSCLC.
In assay [9] the test system is 786-0 renal.
The test system of assay [10] is COLO 205 colon.
The subject of assay [11] is DU-145 prostate.
Assay [12] deals with K-562 leukemia.
For assay [13], the system named is MALME-3M melanoma.
Assay [14] deals with MDA-MB-231 breast.
Assay [15] relates to RXF 393 renal.
Assay [16] concerns SF-268 CNS.
Assay [17] concerns SF-295 CNS.
Assay [18] concerns SF-539 CNS.
The subject of assay [19] is UACC-257 melanoma.
Assay [20] has as its system M14 melanoma.

In the case of `O=[N+]([O-])c1c(O)c(Cl)cc(Cl)c1Cl`, the growth in [1] is 98.7%; in assay [2], 94.4%; in assay [3], 101%; in assay [4] it was 97.9%; in assay [5], 107%; in [6] it was 83.3%. The growth in [7] is 94.7%; in assay [8], 93.1%; in assay [9], 99.6%; in [10] it was 116%; in assay [11] it was 113%; in [12], 103%. The growth in assay [13] was 96.5%; in assay [14], 103%; in assay [15], 104%; in assay [16] it was 102%; in [17], 97.9%; in assay [18] it was 109%. For the same compound, the growth was 108% in assay [19] and 98.1% in assay [20].
For the compound `Cc1ccc(NC(=O)c2cc3ccccc3cc2O)c(C)c1`, the growth in [1] was 71.9%; in [2], 86.6%; in assay [3], 94.4%; in [4] it was 89.3%; in [5], 79.9%; in assay [6] it was 36.4%. In addition, the growth in assay [7] was -1.58% (active); in assay [8], 106%; in [9] it was 84.7%; in [10], 78.5%; in assay [11], 96.3%; in assay [12], 63.6%. For the same compound, the growth in assay [13] was 69.8%; in assay [14] it was 97.8%; in [15] it was 113%; in assay [16], 102%; in assay [17], 94.1%; in [18], 78.7%. Moreover, the growth is 86.3% in assay [19] and 86.9% in assay [20].
In the case of `C=C(C)[C@@H]1CC[C@]2(C)[C@H](C=CC3=C4C[C@@](C)(CO)CC[C@]4(C)CC[C@]32C)[C@@]1(C)CCCN`, the growth in [1] is -37.1% (active); in assay [2] it was 90.8%; in assay [3] it was -14.3% (active); in [4], -54.9% (active); in assay [5], -86.2% (active); in [6] it was -52.9% (active). In addition, the growth is -43.1% (active) in [7]; -62.2% (active) in assay [8]; -97.3% (active) in assay [9]; -64.4% (active) in [10]; -72.7% (active) in assay [11]; 0.273% (active) in assay [12]. For the same compound, the growth in [13] was -45.2% (active); in assay [14] it was -75.7% (active); in assay [15] it was -69.5% (active); in assay [16], -55.8% (active); in [17], 73.3%; in assay [18], -90% (active). Moreover, the figures for the growth in assay [19] and in assay [20] were -60.4% (active) and -66.2% (active), respectively.
Regarding `CN1CCOCCN(C)Cc2ccc3ccc(cc3c2)CN(C)CCOCCN(C)Cc2ccc3ccc(cc3c2)C1`, the growth in [1] was 90.2%; in assay [2], 111%; in [3], 99.6%; in assay [4], 91.8%; in [5], 59.5%; in assay [6] it was 85.8%. The growth in [7] is 110%; in [8], 96.3%; in assay [9], 75.8%; in assay [10], 94.6%; in [11] it was 57.8%; in [12], -10.3% (active). The growth in assay [13] was 68.8%; in assay [14], 70.8%; in [15], 75.9%; in assay [16] it was 84.9%; in assay [17], 103%; in assay [18], 79.3%. Further, the growth in [19] is 110%; in assay [20], 99.4%.
For `COc1cc(-c2nccc3[nH]c(-c4cccc5[nH]ccc45)nc23)cc(OC)c1OC`, the growth is 26.8% in assay [1]; 34% in assay [2]; 64% in assay [3]; 12.2% in assay [4]; 7.17% (active) in assay [5]; -2.13% (active) in assay [6]. The growth in assay [7] was -15.7% (active); in [8], 17.3%; in assay [9] it was 7.27% (active); in assay [10], -62.9% (active); in assay [11], 22.7%; in [12], 8.35% (active). Further, the growth in assay [13] was 56%; in assay [14], 19.7%; in assay [15], 50.8%; in [16], 34.2%; in [17], 21%; in [18] it was 3.35% (active). In addition, the values for the growth in [19] and in assay [20] were 58.7% and 20.6%, respectively.
On to `CC1(C)CC[C@]2(CO)CC[C@]3(C)[C@](O)([C@H](O)C[C@@H]4[C@@]5(C)CCCNC(C)(C)[C@@H]5CC[C@]43C)[C@@H]2C1`, for which the growth is 95% in assay [1]; 106% in assay [2]; 103% in [3]; 101% in assay [4]; 88.8% in [5]; 94% in [6]. Further, the growth in [7] was 92.4%; in assay [8] it was 85.2%; in [9], 101%; in assay [10] it was 44.2%; in assay [11], 103%; in [12], 10.3%. Besides, the growth is 101% in assay [13]; 102% in assay [14]; 94.9% in [15]; 98.9% in [16]; 108% in [17]; 97.9% in [18]. Further, the growth in [19] is 96.3%; in assay [20], 96.1%.
For `COc1ccc(C=Nc2c(C(=O)Nc3cccc(Cl)c3C)sc3nc(C)c(C(=O)/C=C/c4ccc(OC)cc4)cc23)cc1`, the growth in assay [1] was 31.2%; in assay [2], 53.8%; in assay [3], 43.1%; in assay [4] it was 46.5%; in [5] it was 8.92% (active); in assay [6], 79.2%. In addition, the growth was 0.467% (active) in [7]; 30.8% in [8]; 21.5% in [9]; 11.2% in assay [10]; 14.7% in assay [11]; 17.1% in assay [12]. In addition, the growth is 44.4% in assay [13]; 2.5% (active) in [14]; -44.4% (active) in assay [15]; 29.9% in assay [16]; 18.5% in assay [17]; -30.6% (active) in assay [18]. Further, the growth in assay [19] was 55.6%; in assay [20], -3.16% (active).
As to `CCCC(O)Cn1ncc(C(=O)OCC)c1NC(=O)NCc1cccc(C(F)(F)F)c1` (stereo not given), the growth in [1] was 80.1%; in assay [2], 103%; in assay [3] it was 84.3%; in assay [4] it was 88.2%; in assay [5] it was 103%; in assay [6], 58.8%. Further, the growth in assay [7] is 46.5%; in assay [8], 95%; in [9], 80.1%; in [10] it was 109%; in assay [11], 99.8%; in assay [12], 46.9%. Moreover, the growth in [13] was 92%; in assay [14] it was 95.1%; in assay [15], 113%; in assay [16] it was 103%; in [17] it was 93.8%; in assay [18] it was 94.3%. In addition, the values for the growth in [19] and in assay [20] were 101% and 58.5%, respectively.
